SMILES strings stand for the structures. About 270 (0.14%) of roughly 190,000 compounds were called active. Another 2% or so got no clear call; they are omitted. The full list was thinned out, with actives kept by preference. Values without a mark were called inactive.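 The calls were made as follows: active = GTP binding activity at least 20% away from the 100% baseline, either lowered as inhibitor or raised as activator; inconclusive = flagged as likely green fluorescent, judged across all proteins in the well; inactive = the rest.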

For the assay, the target named is GTPase HRas (Homo sapiens) (UniProt P01112). The assay is described as follows: modulators of GTP binding to HRas wildtype, primary screen, biochemical, bead-based flow cytometry, multiplex (AID 759).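 Also: 0% = unlabeled GTP competition control and 100% = no-compound control.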 The settings on record: GST-Ras wt beads, Bodipy-FL-GTP binding, at 10 µM, actives lie on both sides. Background: A flow cytometer gives signals particle by particle.
GTPase HRas (Homo sapiens), sequence (P01112 whole entry, looked up): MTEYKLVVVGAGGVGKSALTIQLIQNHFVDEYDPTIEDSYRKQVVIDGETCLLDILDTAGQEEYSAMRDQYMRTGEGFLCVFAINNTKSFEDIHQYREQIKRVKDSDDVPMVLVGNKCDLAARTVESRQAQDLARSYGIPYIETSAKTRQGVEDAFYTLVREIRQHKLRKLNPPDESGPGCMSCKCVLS
As to `CCOc1cc(NC(=S)NCc2ccco2)c(OCC)cc1NC(=O)c1ccco1`, the GTP binding activity is 98%.

Regarding `O=C(Nc1ccccc1C(=O)N1CCOCC1)c1ccc(CSc2ccccc2)cc1`, the GTP binding activity is 100%.

As to `C=CCN(CC=C)S(=O)(=O)c1ccc(C(=O)Nc2nc3c(s2)CCc2ccccc2-3)cc1`, the GTP binding activity is 32% (active).

With `COc1c(C)cc(C(=O)C2CCCN(S(=O)(=O)c3c(C)noc3C)C2)cc1C` (stereo not drawn), the GTP binding activity was 96%.

As to `COc1ccc(/C=N/Nc2ncnc3sc4c(c23)CCCC4)cc1O`, the GTP binding activity was 71% (active).

Regarding `CSc1ncccc1C(=O)NC1CCCCCC1`, the GTP binding activity was 98%.

For the compound `CCNC(=O)CC1C(=O)N(c2ccc(OC)cc2)C(=S)N1CCc1ccncc1` (stereo not drawn), the GTP binding activity is 98%.

As for `Nc1nnc(SCn2nnc3ccccc3c2=O)s1`, the GTP binding activity is 95%.

With `CCOCC(=O)Nc1ncc(S(=O)(=O)c2ccc([N+](=O)[O-])cc2)s1`, the GTP binding activity was 91%.

Take `COc1cc(/C=N/Nc2ccc(C)cc2)cc(Br)c1O`: the GTP binding activity was 96%.

Take `CCc1ccc(Nc2nnc(SCC(=O)c3ccc4c(c3)NC(=O)CO4)s2)cc1`: the GTP binding activity was 99%.

On to `COc1ccc(O)c(C(=O)c2cnc3c(c2)c(-c2ccc(F)cc2)c(C#N)c(=O)n3C)c1`, for which the GTP binding activity was 95%.

For the compound `Cc1cccc(C(=O)N2CCC(c3nc4ccccc4s3)CC2)c1`, the GTP binding activity was 95%.

In the case of `O=C(Nc1ccc(N2CCOCC2)cc1)c1ccc2c(c1)OCO2`, the GTP binding activity was 99%.

In the case of `CCc1ccc(CN2C(=O)c3ccccc3C2C(=O)NCC2CCCO2)cc1` (stereo not drawn), the GTP binding activity is 96%.

In the case of `Nc1ncnc(Nc2cccc(Cl)c2Cl)n1`, the GTP binding activity is 97%.

For `COC(=O)c1ccc(/C=N/OCC(=O)Nc2cc(F)ccc2F)cc1`, the GTP binding activity was 95%.

`Cc1ccc2c(Cl)c(C(=O)Nc3nn[nH]n3)sc2c1`: the GTP binding activity was 100%.

On to `C=CCNC(=O)CC12CC3CC(C1)CC(CC(=O)NCC=C)(C3)C2`, for which the GTP binding activity was 99%.

Turning to `O=c1/c(=C/c2ccc(CNS(=O)(=O)c3ccccc3)o2)sc2n1CCN=2`, the GTP binding activity is 78% (active).

`CN(C)C(=O)CSc1n[nH]c(-c2ccco2)n1`: the GTP binding activity was 94%.

With `O=C(NCc1nnc(SCC(=O)N2CCC(Cc3ccccc3)CC2)o1)c1ccco1`, the GTP binding activity is 98%.

On to `Cn1c(-c2ccc(F)cc2)cnc1SCC(=O)NNC(=O)Cc1ccccc1`, for which the GTP binding activity is 99%.

Consider `CCCCNC(=O)Nc1c(C)cc(SC#N)cc1C`, for which the GTP binding activity is 95%.

For `O=C(CC1C(=O)NCCN1CC(c1ccccc1)c1ccccc1)NCCc1cn[nH]c1` (stereo not drawn), the GTP binding activity is 99%.

Consider `CCOC(=O)C1CCCN(C(=O)/C=C/c2ccc(OC)cc2)C1` (stereo not drawn), for which the GTP binding activity is 91%.

On to `CCOC(=O)c1nc(Nc2ccc(C(=O)OC)cc2)c2ccccc2n1`, for which the GTP binding activity was 77% (active).

As to `CN1CCN(C(=O)N2c3ccccc3CCc3ccccc32)CC1`, the GTP binding activity is 102%.

For the compound `O=C1CCC/C(=N\NC(=O)NC2CCCCC2)C1`, the GTP binding activity was 97%.

As to `O=C(COC(=O)c1cnccn1)Nc1cccc2ccccc12`, the GTP binding activity was 96%.

As to `CCCCn1nc(C(=O)Nc2ccc(S(=O)(=O)Nc3ncccn3)cc2)c2ccccc2c1=O`, the GTP binding activity is 98%.

On to `CCC(=O)/C(=C(/O)c1ccccc1)c1nc2ccccc2[nH]1`, for which the GTP binding activity was 98%.

As to `Cc1[nH]c2ccccc2c1-c1ccc(Cl)nn1`, the GTP binding activity is 96%.

On to `Cc1cccc(NC(=O)CSc2nc3[nH]ncc3c(=O)[nH]2)c1`, for which the GTP binding activity is 97%.

In the case of `CSc1ncccc1C(=O)N1CCCC(CCC(=O)NCc2ccccc2F)C1` (stereo not drawn), the GTP binding activity is 100%.

In the case of `O=C(O)/C=C/c1cn(Cc2ccccc2)nc1-c1cccs1`, the GTP binding activity is 120% [activator] (active).

Regarding `CC(C)(C)n1nc2c(c1NC(=O)c1cc3ccccc3o1)CSC2`, the GTP binding activity was 96%.

Consider `Cc1ccc(NC(=O)CSc2nc(CSc3ccc(C)cc3)cc(=O)[nH]2)cc1`, for which the GTP binding activity is 95%.

In the case of `COc1cc2nc(CN(C)Cc3ccc(F)cc3)[nH]c(=O)c2cc1OC`, the GTP binding activity is 97%.

Consider `CCOC(=O)c1cnc2c(c(C)nn2CC)c1Cl`, for which the GTP binding activity is 96%.

In the case of `Cc1ccc(SCCC(=O)NCc2ccccn2)cc1`, the GTP binding activity was 99%.

`Cc1ccc(CN(Cc2cccnc2)C(=S)Nc2cccc(Cl)c2C)cc1`: the GTP binding activity is 95%.

For the compound `CC1(C)CC(=O)C(CC(=O)N2CCC(Cc3ccccc3)CC2)C(=O)C1`, the GTP binding activity was 96%.

As to `C=CCOC(=O)C1=C(C)N=C2SCCC(=O)N2C1/C=C/c1ccccc1OC` (stereo not drawn), the GTP binding activity was 99%.

With `CN(Cc1cc2cc(F)ccc2[nH]1)Cc1nc(-c2cnccn2)no1`, the GTP binding activity was 98%.

As for `COc1cccc(OC)c1C(=O)NC(=S)NCc1ccco1`, the GTP binding activity is 95%.

Take `CCC(=O)OCCNc1nc(-c2ccccc2)nc2ccccc12`: the GTP binding activity is 98%.

For `CCSc1nc(C)c(CCOc2cccc(C)c2)c(=O)[nH]1`, the GTP binding activity is 98%.

Consider `Cc1cccn2c(CN(C)C3CCCc4ccccc43)c(C(=O)N3CCOCC3)nc12` (stereo not drawn), for which the GTP binding activity is 98%.

As to `Cc1ccccc1C(=O)Nc1ccc(N2CCCCCC2)cc1`, the GTP binding activity was 96%.

With `COC(=O)c1ccc(NC(=O)c2cc(Cl)ccc2OC)cc1`, the GTP binding activity was 96%.

On to `O=C(Nc1ccccc1F)c1ccccc1-c1ccc(C(F)(F)F)cc1`, for which the GTP binding activity was 104%.

For the compound `COc1ccc(S(=O)(=O)N2CCOCC2)cc1C(=O)Nc1nc2ccccc2s1`, the GTP binding activity is 75% (active).

With `COC(=O)c1cccnc1NC(=S)NC(C)C`, the GTP binding activity is 95%.

Turning to `COc1cc(C(=O)N[C@@H](C)C(=O)NCc2ccco2)cc(OC)c1OC`, the GTP binding activity was 98%.

On to `C=CCN1C2CCCC1CC(NC(=S)Nc1cccc(OC)c1)C2` (stereo not drawn), for which the GTP binding activity is 99%.

As for `CC(=O)Nc1ccc(NC(=O)COc2ccc(S(=O)(=O)NC(C)c3ccccc3)cc2)cc1` (stereo not drawn), the GTP binding activity was 114%.

In the case of `Cc1c(Cc2ccccc2)c(=O)oc2cc(OCC(N)=O)ccc12`, the GTP binding activity is 93%.

Turning to `CCC(C)NC(=O)/C=C/c1ccc(S(=O)(=O)NCc2ccco2)cc1` (stereo not drawn), the GTP binding activity is 99%.

Consider `COc1cc(C(=O)N2C(=O)c3cccc(N)c3C2=O)cc(OC)c1OC`, for which the GTP binding activity is 95%.

On to `CSc1ncccc1C(=O)OCc1ccc(Br)cc1`, for which the GTP binding activity was 96%.

For `COc1ccc(N2CCN(CCCNC(=O)C3CCN(S(=O)(=O)N4CCOCC4)CC3)CC2)cc1`, the GTP binding activity was 96%.

For the compound `Cc1cccc(-n2c(Cc3cc(=O)[nH]c(=O)[nH]3)nnc2SCC(=O)Nc2cccc(C(F)(F)F)c2)c1`, the GTP binding activity was 102%.

Values taken from PubChem BioAssay AID759 (NMMLSC, 2007).
